Sampled rows, rich in hits. Any-hit rate of the full collection: about 2.4%.
TLR9-MyD88 inh = inhibitors of TLR9-MyD88 association in cells, primary screen, cell-based, CHO, BLA complementation, fluorescence; Toll-like receptor 9 (Homo sapiens) + Myeloid differentiation primary response protein …; CCF4 FRET ratio; inhibition, % at 4.98 µM; actives 0.21% (n = 340,000);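 active = inhibition above the mean over all tested compounds plus 3 SD, cut at about 21% in these data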;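 also: 0% = DMSO only wells and 100% = clavulanate BLA inhibitor control wells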
m5-HT2A agonist = mouse Htr2a agonists via beta-arrestin recruitment, primary screen, cell-based, luminescence; actives 0.66% (n = 360,000); 5-hydroxytryptamine receptor 2A (Mus musculus), P35363; CHO-K1 mHTR2A beta-arrestin complementation; percent of 30 µM serotonin response; AID 624169, 2012; activation, % at 7.6 µM;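 active = activation above a run cutoff, the mean activation of all tested compounds plus 3 SD, cut at about 14% in these data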;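 also: 0% = plate median of compound wells and 100% = 30 µM serotonin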
ABHD5 PLIN5 PPI = ABHD5-PLIN5 interaction inhibitors, primary screen, cell lysate, split luciferase complementation, luminescence | inhibition, % at 4 µM | Perilipin-5 (Homo sapiens) + 1-acylglycerol-3-phosphate O-acyltransferase ABHD5 (Homo … | actives 0.78% (n = 360,000) | Split G. princeps luciferase complementation, 4 h;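 active = inhibition above the mean inhibition across every tested compound plus 3 SD, cut at about 22% in these data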;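 also: 0% = DMSO only wells and the 100% control is not disclosed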
CRFBP-R2 block = antagonists of CRF-BP/CRF-R2 complex, primary screen, cell-based, HEK293, calcium dye fluorescence, uHTS; AID 588475, 2011; inhibition, % at 11.8 µM; CRF-induced calcium fluorescence; actives 0.59% (n = 350,000);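 active = inhibition of the ligand-induced calcium signal above about 50% at the single tested concentration, limit read from the data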
TLR4-MyD88 BLA = inhibitors of TLR4-MyD88 association in cells, primary screen, cell-based, HeLa CL3-4, BLA complementation, FRET ratio. Toll-like receptor 4 (Homo sapiens) + Myeloid differentiation primary response protein …. actives 0.18% (n = 200,000). inhibition, % at 8.4 µM. HeLa CL3-4 TLR4/MyD88 BLA complementation; in the data active = inhibition above about 25%;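 also: 0% = vehicle and 100% = reference inhibitor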
NOD2-RIPK2 inh = NOD2-RIPK2 binding disruptors in cells, primary screen, fluorescence, CHO cells, BLA complementation; Receptor-interacting serine/threonine-protein kinase 2 (Homo sapiens), O43353; CCF4 ratio; inhibition, % at 4.98 µM; actives 0.38% (n = 360,000); AID 624267, 2012; in the data active = inhibition above about 21%;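 also: 0% = vehicle only and 100% = reference blocker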
Target sequence (O43353 whole entry, looked up): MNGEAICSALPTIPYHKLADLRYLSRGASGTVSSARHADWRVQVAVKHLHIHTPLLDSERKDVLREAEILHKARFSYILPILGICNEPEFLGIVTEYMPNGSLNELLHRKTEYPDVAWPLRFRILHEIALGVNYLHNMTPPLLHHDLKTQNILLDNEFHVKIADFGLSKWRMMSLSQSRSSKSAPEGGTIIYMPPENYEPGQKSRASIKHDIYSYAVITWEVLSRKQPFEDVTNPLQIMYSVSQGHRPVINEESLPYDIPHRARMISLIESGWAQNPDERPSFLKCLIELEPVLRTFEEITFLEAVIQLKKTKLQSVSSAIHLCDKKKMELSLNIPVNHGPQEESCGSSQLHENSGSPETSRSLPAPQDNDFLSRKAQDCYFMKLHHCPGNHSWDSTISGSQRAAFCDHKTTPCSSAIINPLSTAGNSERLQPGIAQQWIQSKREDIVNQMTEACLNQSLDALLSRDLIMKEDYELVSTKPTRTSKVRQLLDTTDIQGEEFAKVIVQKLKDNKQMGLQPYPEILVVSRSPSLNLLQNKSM
MOR ag counter = OPRM1 agonists via beta-arrestin recruitment, confirmation, counter-screen for mouse HTR2A agonist project, cell-based, luminescence, single concentration; shares compounds with m5-HT2A agonist; U2OS OPRM1 beta-arrestin PathHunter; DMSO 0%, DAMGO 9.3 µM 100%; activation, % at 9.3 µM; actives 5.3% (n = 2,300); AID 624380, 2012;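 active = mean activation above the mean of DMSO-only wells plus 3 SD, cut at about 0.5% in these data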
m5-HT2A ag conf = mouse HTR2A agonists, beta-arrestin recruitment, confirmation, cell-based, luminescence, CHO-K1 PathHunter, triplicate. activation, % at 7.6 µM. actives 19% (n = 2,300). DMSO 0%, 30 µM serotonin 100%. shares compounds with m5-HT2A agonist;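 active = mean activation across triplicates above the hit threshold derived in the original primary screen, cut at about 15% in these data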
The depositor's hits bear a star; / = no result shown.

SMILES	TLR9-MyD88 inh	m5-HT2A agonist	ABHD5 PLIN5 PPI	CRFBP-R2 block	TLR4-MyD88 BLA	NOD2-RIPK2 inh	MOR ag counter	m5-HT2A ag conf
CCCC[C@@H]1CNC(=O)C(=O)N1CCc1cc(C(F)(F)F)cc(C(F)(F)F)c1	-0.1	15.3*	3.6	-8.8	/	6.5	-0.3	-2.5
COc1ccc(S(=O)(=O)N/N=C\c2ccccc2F)cc1	-4.2	14.7*	11.6	-7.3	/	1.8	-0.8	-4.9
CC1(C(=O)Nc2nccs2)CCN1C(=O)CC(c1ccccc1)c1ccccc1 (stereo not given)	/	3.4	2.0	/	/	1.9	/	/
COc1cc(OC)cc(-c2c(-c3ccsc3)c3cc(Br)ccc3n2C)c1	0.8	15.4*	0.8	-4.5	/	-3.8	-0.5	-1.7
CCOc1ccccc1C=C1CCc2ccccc2C1=O	-8.2	29.5*	6.8	20.2	/	4.4	0.1	8.9
CNc1cc(-c2cccc(OC)c2F)nc2ccnn12	/	-2.1	-0.8	/	/	-1.7	/	/
COc1ccccc1C1CC(=O)Nc2c1c(=O)n(C)c(=O)n2C (stereo not given)	-4.8	14.4*	6.8	19.9	3.8	-10.4	-0.1	1.8
CCCCOc1ccc(C(=O)NCC(=O)NNC(=O)C2COc3ccccc3O2)cc1 (stereo not given)	-4.4	0.1	-1.4	9.6	/	0.1	/	/
O=C(Nc1ccc2c(c1)OCO2)c1cc(C2CCCCN2S(=O)(=O)c2cccs2)on1 (stereo not given)	/	0.3	-1.7	/	/	4.1	/	/
Nc1nn(-c2ccccc2)c(N)c1N=Nc1ccccc1	5.3	-5.4	-5.2	-27.9	16.7	-6.0	/	/
O=C(Cn1cc(COc2cc(F)cc(F)c2)nn1)c1ccc(O)cc1	8.6	-0.6	3.1	-6.4	/	5.4	/	/
CCOc1ccc(C(=O)NCC(=O)NNC(=O)C2COc3ccccc3O2)cc1OCC (stereo not given)	-10.7	19.3*	-2.6	26.5	/	0.0	-0.7	-3.2
CCCc1cc(CCC)n2nc(N)nc2n1	-11.9	15.2*	-2.0	6.0	/	-8.6	-0.5	-2.6
O=c1[nH]c2ccccc2c2nc3ccccn3c12	-7.0	-2.7	2.9	-1.8	-1.8	1.0	/	/
CC(C(=O)Nc1cccc(S(=O)(=O)N2CCOCC2)c1)N1CCN(C/C=C/c2ccccc2)CC1 (stereo not given)	5.2	17.2*	2.4	-7.4	-0.5	-4.9	-0.7	21.3*
Cc1cccc(CC(C)NC(=O)c2cc(COc3ccc(C)c(C)c3)on2)n1 (stereo not given)	0.2	-4.5	-5.4	18.0	/	7.5	/	/
Cc1cc2oc(=O)cc(Cn3ccnc3)c2cc1Cl	0.9	25.8*	-8.8	-8.0	/	5.2	-0.6	-2.5
COc1ccc(C2CC(c3ccc4ccccc4c3)=NN2C(=O)COC(=O)C2CCC(=O)N2)cc1 (stereo not given)	-2.7	15.3*	7.6	-1.5	0.8	5.7	-0.4	-1.3
CC(C)NC(=O)c1cccc2c(-c3ccc(F)c(F)c3)coc12	/	2.8	-2.4	/	/	9.5	/	/

Screens: PubChem, several laboratories
